Most compounds without a hit are left out; they make up all but 6.7% or so of the library.
C diff HTS – C. difficile growth inhibition. Clostridium difficile clinical isolate growth, OD600, 24 h; hits give low values. growth activity, negative = inhibition, % at 16 µg/mL (by protocol). actives 0.25% (n = 86,000). AID 1259249;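 active = mean growth activity at or below -80% and every replicate also at or below -80%; inconclusive = mean at or below -80% but some replicate above -80%; inactive = mean growth activity above -80%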
Pf Dd2 growth – P. falciparum Dd2 growth inhibition | actives 2.3% (n = 94,000) | SYBR Green, 72 h; hits give low values | activity change, % at 10 µM; in the data active = activity change below about -80%; inconclusive = no clear call, values can overlap the other calls
T cruzi growth-1 – blocks T. cruzi growth in NIH3T3 culture. T. cruzi beta-gal in NIH3T3, GalScreen luminescence, 90 h. inhibition, % at 8.34 µM. actives 5.9% (n = 77,000);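 active = mean inhibition above about 93%, with at least 55% of replicates each passing it, limit read from the data, passing the limit was not always enough; inconclusive = only one of those two conditions holds; inactive = neither condition holds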
T cruzi growth-2 – blocks T. cruzi growth in NIH3T3 host cells; actives 72% (n = 5,600); inhibition, % at 8.35 µM; shares compounds with T cruzi growth-1; T. cruzi beta-gal in NIH3T3, GalScreen luminescence, 90 h;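 active = mean replicate inhibition above about 95% and at least 55% of replicates individually reaching it, limit read from the data; inconclusive = only one of the two criteria is met; inactive = neither criterion is met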
T cruzi growth-3 – Trypanosoma cruzi proliferation inhibition; shares compounds with T cruzi growth-1; T. cruzi beta-gal in NIH3T3, GalScreen luminescence, 90 h; inhibition, % at 2.09 µM; actives 21% (n = 5,600);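 active = mean inhibition above about 95%, with at least 55% of replicates also reaching it, limit read from the data; inconclusive = meets just one of the two conditions; inactive = meets neither condition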
NIH3T3 tox – NIH/3T3 (mouse) viability loss. NIH/3T3 viability, CellTiter-Glo ATP luminescence, 90 h. shares compounds with T cruzi growth-1. AID 651742. actives 14% (n = 5,600). cytotoxicity (signal decrease), % at 8.35 µM;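 active = mean signal decrease across replicates above about 35% based on untreated-well scatter, with enough replicates individually passing, limit read from the data; inconclusive = no rule stated though some were filed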
3T3 cytotox 2 – kills mouse NIH/3T3 fibroblasts; NIH/3T3 viability, CellTiter-Glo ATP luminescence, 90 h; shares compounds with T cruzi growth-1; inhibition, % at 24.9 µM; actives 56% (n = 5,600); AID 651744;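 active = mean loss of cell viability signal at or above a set limit, and enough replicates individually reaching it; inconclusive = meets only the mean limit or only the replicate share; inactive = meets neither condition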
Of the large screens only hits and unclear results are named; the others gave an inactive call (follow-up assays come after a bar, where shown).

C[C@@H]1CCCCO[C@@H](CN(C)S(=O)(=O)c2ccc(Cl)cc2)[C@@H](C)CN([C@H](C)CO)C(=O)c2cc(NC(=O)CCCCCC(=O)Nc3ccccc3N)ccc2O1	none (no result: C diff HTS)
O=C(O)C[C@@H]1CC[C@@H](NC(=O)Nc2cc(F)ccc2F)[C@H](CO)O1	none (no result: T cruzi growth-1)
CC(=O)NC[C@@H]1[C@@H](c2ccc(C3=CCCCC3)cc2)[C@@H](CO)N1C(=O)NC(C)C	none
C[C@@H]1CN([C@H](C)CO)S(=O)(=O)c2ccc(C3=CCCCC3)cc2O[C@@H]1CN(C)Cc1cccnc1	none (no result: T cruzi growth-1)
Cc1noc(C)c1S(=O)(=O)Nc1ccc2c(c1)C(=O)N([C@H](C)CO)C[C@H](C)[C@H](CN(C)Cc1ccc(C(=O)O)cc1)OCCCC[C@@H](C)O2	none
CO[C@H](CN(C)S(=O)(=O)c1ccc(F)cc1)[C@H](C)CN(Cc1ccccc1Cl)[C@H](C)CO	none (no result: C diff HTS)
CO[C@@H]1CN(C)C(=O)c2cc(NC(=O)c3ccccc3)ccc2OC[C@H](C)N(C(=O)CN(C)C)C[C@@H]1C	none
CO[C@@H]1CN(C)C(=O)c2ccc(NC(=O)Nc3cccc(F)c3)cc2OC[C@H](C)NC[C@@H]1C	none (no result: C diff HTS)
Cc1ccc(S(=O)(=O)Nc2ccc3c(c2)C(=O)N([C@H](C)CO)C[C@@H](C)[C@H](CN(C)Cc2ccc(C(=O)Nc4ccccc4N)cc2)O3)cc1	none (no result: T cruzi growth-1)
Cc1ccccc1S(=O)(=O)NCC[C@H]1CC[C@@H](NC(=O)C2CCC2)[C@@H](CO)O1	none (no result: T cruzi growth-1)
C[C@H]1CN([C@@H](C)CO)C(=O)c2ccccc2-c2ccccc2CO[C@H]1CN(C)S(=O)(=O)c1ccccc1F	none
O=C(c1ccc(F)cc1)N1CC[C@@H]2[C@H]1c1cc(-c3ccccc3F)ccc1N[C@@H]2CO	T cruzi growth-1 100 | T cruzi growth-2 95 | T cruzi growth-3 inactive | NIH3T3 tox inactive | 3T3 cytotox 2 103
CC(=O)N(C)C[C@H]1Oc2ncc(C#Cc3ccccc3F)cc2C(=O)N([C@@H](C)CO)C[C@H]1C	none
CN(C)CC#Cc1ccc([C@H]2[C@@H](CO)N3C(=O)CN(C(=O)c4ccccc4)C[C@H]23)cc1	none (no result: T cruzi growth-1)
CC(C)NC(=O)N(C)C[C@@H]1Oc2cc(-c3ccncc3)ccc2S(=O)(=O)N([C@@H](C)CO)C[C@@H]1C	T cruzi growth-1 103 | T cruzi growth-2 inactive | T cruzi growth-3 inactive | NIH3T3 tox inactive | 3T3 cytotox 2 inactive
C[C@H]1CN([C@@H](C)CO)C(=O)c2cccc(NC(=O)c3ccc(-c4nccs4)cc3)c2O[C@H]1CN(C)C(=O)Nc1cccc2ccccc12	none
COc1ccc(NC(=O)Nc2ccc3c(c2)[C@@H]2C[C@H](CC(=O)NCCc4ccccc4)O[C@H](CO)[C@@H]2O3)cc1	T cruzi growth-1 159.3 | T cruzi growth-2 105.2 | T cruzi growth-3 100.7 | NIH3T3 tox inactive | 3T3 cytotox 2 inactive
Cc1ccc(S(=O)(=O)Nc2ccc3c(c2)C(=O)N([C@@H](C)CO)C[C@H](C)[C@@H](CN(C)S(=O)(=O)c2ccc(C)cc2)OCCCC[C@@H](C)O3)cc1	T cruzi growth-1 102 (no result: C diff HTS) | T cruzi growth-2 105 | T cruzi growth-3 inactive | NIH3T3 tox inactive | 3T3 cytotox 2 inactive
COc1cccc(S(=O)(=O)N(C)C[C@@H]2OCc3cn(nn3)CCCC(=O)N([C@@H](C)CO)C[C@@H]2C)c1	none
COc1ccc(CN(C)C[C@@H]2Oc3ccc(NC(=O)Nc4ccc(C(F)(F)F)cc4)cc3C(=O)N([C@@H](C)CO)C[C@H]2C)cc1	none
O=C(C1CCCC1)N1CCCCN2[C@H](CO)[C@H](c3ccc(C#CC4(O)CCCC4)cc3)[C@H]2C1	T cruzi growth-1 104 | T cruzi growth-2 109 | T cruzi growth-3 inactive | NIH3T3 tox inactive | 3T3 cytotox 2 30
C[C@@H]1CN([C@@H](C)CO)C(=O)c2cc(NC(=O)C3CC3)ccc2O[C@H]1CN(C)Cc1ccc(Oc2ccccc2)cc1	none
C[C@H](CO)N1C[C@H](C)[C@@H](CN(C)S(=O)(=O)c2ccc(F)cc2)OCCCC[C@H](C)Oc2ccc(NC(=O)Nc3ccc(F)cc3)cc2C1=O	T cruzi growth-1 100 | T cruzi growth-2 108 | T cruzi growth-3 inactive | NIH3T3 tox inactive | 3T3 cytotox 2 inactive
C[C@H](CO)N1C[C@H](C)[C@H](CN(C)Cc2ccncc2)Oc2cc(C3=CCCCC3)ccc2S1(=O)=O	T cruzi growth-1 116 | T cruzi growth-2 98 | T cruzi growth-3 inactive | NIH3T3 tox 58 | 3T3 cytotox 2 83
COC(=O)C[C@H]1CC[C@@H]2[C@@H](COc3ccc(NC(=O)c4cnccn4)cc3C(=O)N2C)O1	none
C[C@@H]1CN([C@@H](C)CO)S(=O)(=O)c2ccc(-c3ccncc3)cc2O[C@H]1CN(C)C(=O)c1cccc(F)c1	T cruzi growth-1 111 | T cruzi growth-2 96 | T cruzi growth-3 inactive | NIH3T3 tox inactive | 3T3 cytotox 2 25
C[C@H](CO)N1C[C@H](C)[C@@H](CN(C)Cc2cccc(F)c2)Oc2ncc(C3=CCCC3)cc2C1=O	none
C[C@@H]1CN([C@H](C)CO)C(=O)c2cc(NS(=O)(=O)c3ccc(F)cc3)ccc2O[C@@H](C)CCCCO[C@H]1CN(C)S(=O)(=O)c1ccc(F)cc1	none (no result: T cruzi growth-1)
CN1C(=O)c2cc(NC(=O)c3cccc(F)c3)ccc2OC[C@@H]2O[C@H](CC(=O)NCc3ccccc3)CC[C@H]21	none
C[C@H]1CN([C@@H](C)CO)S(=O)(=O)c2ccc(-c3ccncc3)cc2O[C@H]1CN(C)Cc1cncnc1	T cruzi growth-1 104 | T cruzi growth-2 100 | T cruzi growth-3 inactive | NIH3T3 tox inconclusive | 3T3 cytotox 2 34
Cc1ccc(S(=O)(=O)Nc2ccc3c(c2)CC(=O)N([C@@H](C)CO)C[C@@H](C)[C@@H](CN(C)C(=O)Nc2ccc(C(F)(F)F)cc2)O3)cc1	none
C[C@@H]1CN([C@H](C)CO)C(=O)c2cc(NC(=O)Nc3cccc4ccccc34)ccc2O[C@@H]1CN(C)Cc1ccccc1	none
CC=Cc1ccc2n(c1=O)C[C@@H]1[C@@H](CO)[C@H](C(=O)NCC)[C@H]2N1C(=O)c1ccc(F)cc1 (mixture of isomers)	none
O=C(c1ccccn1)N1CC[C@@H]2[C@H]1c1cc(-c3ccccc3F)ccc1N[C@@H]2CO	none
C[C@@H]1CN([C@H](C)CO)C(=O)c2cc(NC(=O)C3CCCCC3)ccc2O[C@@H](C)CCCCO[C@@H]1CN(C)S(=O)(=O)c1ccc(Cl)cc1	Pf Dd2 growth -86, T cruzi growth-1 102 | T cruzi growth-2 104 | T cruzi growth-3 inactive | NIH3T3 tox inactive | 3T3 cytotox 2 inactive
COCC(=O)Nc1ccc2c(c1)C(=O)N(C)[C@H]1CC[C@H](CC(=O)NCCc3ccccc3)O[C@H]1CO2	none
C[C@H](CO)N1C[C@H](C)[C@@H](CN(C)S(=O)(=O)c2ccccc2F)Oc2cc(-c3ccncc3)ccc2S1(=O)=O	none (no result: T cruzi growth-1)
COc1ccc(CN(C)C[C@@H]2OCCCC[C@@H](C)Oc3ccc(NC(=O)CCCN(C)C)cc3C(=O)N([C@H](C)CO)C[C@H]2C)cc1	none
